Screening results: PubChem BioAssay, Johns Hopkins Ion Channel Center
KCNQ2 pot – potentiators of rat KCNQ2 potassium channel; CHO-K1 KCNQ2, FluxOR thallium flux fluorescence; active compounds read high; Potassium voltage-gated channel subfamily KQT member 2 (Rattus norvegicus), O88943; B-score at 10 µM; 310,000 tested, 0.54% active; AID 2239, 2010;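 active = fluorescence ratio B-score at least 3 SD of library B-scores, with initial fluorescence B-score within 3 of them, cut at about 5.3 in these data; same plate scores as AID 2156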;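 note: B-score of peak minus minimum over baseline fluorescence ratio after K+ and Tl+ stimulus; positive B-score means potentiation of KCNQ2 with more thallium influx and brighter signal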
KCNQ2 block – rat KCNQ2 potassium channel inhibitors, primary screen, cell-based, CHO-K1, FluxOR thallium flux, B-score; Potassium voltage-gated channel subfamily KQT member 2 (Rattus norvegicus), O88943; 20 min; active compounds read low; B-score at 10 µM; 310,000 tested, 1.1% active; AID 2156, 2009;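 active = fluorescence ratio B-score at most minus 3 library SDs, with starting brightness B-score within 2 library SDs, cut at about -5.5 in these data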
Kir21 confirm – mouse Kir2.1 channel blockers, retest, confirmation, cell-based, FluxOR thallium flux, duplicate | shares compounds with KCNQ2 pot | Kir2.1-expressing cells, FluxOR thallium flux fluorescence; active compounds read low | Tl flux remaining, % of negative control (active compounds read low), % at 10 µM | 2,300 tested, 41% active | AID 2032, 2009;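 active = Primary-screen hit whose thallium flux fell at least 3 control SD below untreated wells in both duplicates, with normal baseline fluorescence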;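 note: 0% = blank wells without stimulus and 100% = stimulated no-compound controls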
HEK293 Tl flux – parental HEK293 activity in Kir2.1 inhibitor counter-screen; 2,300 tested, 19% active; FluxOR signal as % of negative control (100 = no effect), % at 10 µM; parental HEK293 cells, FluxOR thallium flux fluorescence; 0% = unstimulated blank wells; shares compounds with KCNQ2 pot;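 active = dye signal at least 3 control SD above or below untreated wells in both duplicates, raw fluorescence within 3, either direction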;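 note: percent is based on the flux ratio of peak minus minimum fluorescence over baseline F0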
CHO-K1 ctr – nonspecific thallium flux increase in parental CHO-K1, confirmation, counter-screen for KCNQ2 potentiator project, cell-based, FluxOR thallium flux, duplicate | shares compounds with KCNQ2 pot | parental CHO-K1 cells, FluxOR thallium flux fluorescence; zero = vehicle mean+3SD, 100% = vehicle-minus-blank window | activity increase over 3SD of controls, % at 10 µM | 1,200 tested, 43% active | AID 2282, 2010;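 active = signal rise of at least 3 SD above the untreated control mean, in both duplicate wells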;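 note: counter screen of KCNQ2 potentiator hits so any rise reflects channel-independent effects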
KCNQ1 pot spec – human KCNQ1 channel potentiation off-target, confirmation, selectivity assay for KCNQ2 potentiator project, cell-based, CHO, FluxOR thallium flux. shares compounds with KCNQ2 pot. CHO KCNQ1 stable, FluxOR thallium flux fluorescence; beyond 3SD, as % of vehicle-control signal. activation over 3SD threshold, % at 10 µM. 1,200 tested, 28% active. AID 2283, 2010;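 active = fluorescence ratio rise of at least 3 SD of vehicle wells above their mean, in both replicate wells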;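 note: 0% = vehicle mean plus 3 SD and 100% = vehicle minus unstimulated blank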
KCNQ2 pot conf – rat KCNQ2 channel potentiators, confirmation, cell-based, CHO, FluxOR thallium flux, duplicate. shares compounds with KCNQ2 pot. CHO-KCNQ2 cells, FluxOR thallium flux fluorescence. potentiation, less the hit threshold, % at 10 µM. 1,200 tested, 68% active;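 active = fluorescence ratio rising 3 SD or more over the vehicle control mean in both replicates, plus primary screen hit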;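 note: peak minus minimum thallium fluorescence divided by baseline after K/Tl stimulus; 0% = vehicle mean plus 3 SD and 100% = vehicle minus unstimulated blank difference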
Kir2-1 sel – mouse Kir2.1 channel activation off-target, confirmation, selectivity assay for KCNQ2 potentiator project, cell-based, HEK293, FluxOR thallium flux; HEK293 Kir2.1, FluxOR thallium flux fluorescence; activity over 3SD threshold, % at 10 µM; shares compounds with KCNQ2 pot; 1,200 tested, 2% active;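 active = fluorescence ratio rise of at least 3 SD above the vehicle-control mean, seen in both replicates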;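 note: 0% = vehicle mean plus 3 SD and 100% = vehicle minus no-stimulus blank window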
KCNQ2 W236L MoA – potentiators of retigabine-insensitive KCNQ2 W236L, mechanism study for KCNQ2 potentiator project, cell-based, rat KCNQ2 W236L, CHO, automated patch clamp; 940 tested, 10% active; current increase over 3SD of negative controls (%), active compounds read high, % at 25 µM; shares compounds with KCNQ2 pot; AID 2558, 2010; automated patch clamp current;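 active = current increase at least 3 SD of the untreated controls above them in both duplicate recordings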
Target sequence (O88943 whole entry W236L, looked up): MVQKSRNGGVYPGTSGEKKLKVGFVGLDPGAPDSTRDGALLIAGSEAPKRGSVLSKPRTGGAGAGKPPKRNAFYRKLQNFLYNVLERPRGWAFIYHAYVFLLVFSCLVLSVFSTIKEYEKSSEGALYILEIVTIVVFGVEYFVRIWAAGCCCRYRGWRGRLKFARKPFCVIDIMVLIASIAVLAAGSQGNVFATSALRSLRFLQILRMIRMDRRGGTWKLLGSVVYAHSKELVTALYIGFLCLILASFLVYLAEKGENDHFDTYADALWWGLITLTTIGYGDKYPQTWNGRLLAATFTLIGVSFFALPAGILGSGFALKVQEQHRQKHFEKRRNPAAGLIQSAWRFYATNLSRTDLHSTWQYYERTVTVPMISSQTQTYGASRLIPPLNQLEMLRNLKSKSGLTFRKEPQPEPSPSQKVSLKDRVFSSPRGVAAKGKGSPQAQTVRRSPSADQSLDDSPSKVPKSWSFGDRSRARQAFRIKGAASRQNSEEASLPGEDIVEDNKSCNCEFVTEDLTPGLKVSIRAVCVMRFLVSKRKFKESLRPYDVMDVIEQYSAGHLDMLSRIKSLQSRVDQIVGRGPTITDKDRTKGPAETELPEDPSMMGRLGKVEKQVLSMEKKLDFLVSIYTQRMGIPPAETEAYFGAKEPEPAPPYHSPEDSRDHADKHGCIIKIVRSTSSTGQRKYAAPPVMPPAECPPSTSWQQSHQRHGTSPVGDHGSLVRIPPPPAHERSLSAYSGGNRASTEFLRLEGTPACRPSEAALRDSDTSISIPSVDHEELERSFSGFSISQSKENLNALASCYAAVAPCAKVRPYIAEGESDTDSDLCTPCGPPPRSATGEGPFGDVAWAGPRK
An asterisk follows results filed as active; i = inactive; . = not tested or not shown. Shown are actives, neighbours in structure and some others; about 1.6% of the full set was active somewhere.

SMILES	KCNQ2 pot	KCNQ2 block	Kir21 confirm	HEK293 Tl flux	others
CCN1C(=O)CSc2ccc(C(=O)NCc3ccc(OC)cc3)cc21	0.62	i	58%*	i
Cc1onc(-c2ccccc2)c1CNS(=O)(=O)c1cccc(Br)c1	0.46	i	52%*	i
CC(C)[C@H]1CN=C2N(CCNC(=O)CCC3CCCCC3)[C@H](Cc3ccc(O)cc3)CN21	.	i	.	.
OCCOCCN1CCN(C(=S)Nc2ccccc2)CC1	.	i	.	.
COc1ccc(S(=O)(=O)N2CCC(C(=O)NCCC(=O)Nc3nccs3)CC2)cc1	.	i	.	.
O=C(CC(c1ccccc1)c1cc(Br)ccc1O)NCc1ccco1 (centres undefined)	18*	i	.	.	CHO-K1 ctr=-7;KCNQ1 pot spec=-1;KCNQ2 pot conf=67*;Kir2-1 sel=-66;KCNQ2 W236L MoA=i
O=C(CN1CCN(S(=O)(=O)c2ccc(F)cc2)CC1)NC1CCCC1	2	i	.	.
CN(C)CCNc1nc(-c2ccco2)c2c(c1C#N)CC(C)(C)OC2	.	i	.	.
CCn1c(CSCc2ccc(C)cc2)nnc1SCC(=O)NCc1ccccc1	.	i	i	i
CC1=C(C(=O)OC2CCCCC2)C(c2ccccc2Br)NC(=O)N1 (centres undefined)	1.7	i	.	.
CCOC(=O)c1cc(CC)sc1NC(=O)COC	.	i	.	.
Cc1nc(=S)n(-c2ccccc2)[nH]1	.	i	.	.
COc1ccccc1NC(=O)c1cc(C)nc2ccccc12	.	i	.	.
O=C(CCC1CCCC1)Nc1cccc(Cc2ccncc2)c1	6.3*	i	i	i	CHO-K1 ctr=94*;KCNQ1 pot spec=-6;KCNQ2 pot conf=-10;Kir2-1 sel=-30
Oc1c(Cl)cc(Cl)cc1CNn1cnnc1	.	i	.	.
CCOc1cc(/C=N/O)ccc1OS(=O)(=O)c1ccc(C)cc1	0.06	i	48%*	i
Cc1ccccc1-c1nc2ccccc2c(=O)n1/N=C/c1ccc([N+](=O)[O-])cc1	.	i	.	.
Cc1cc(OCC(O)CNC(C)c2ccccc2)ccc1C(C)C (centres undefined)	3.9	i	i	i
Cc1ccc(S(=O)(=O)N2CCCC2C(=O)NCc2ccc3c(c2)OCO3)cc1 (centres undefined)	1.2	i	.	.
CCN(CC)CC(=O)NC12CC3CC(CC(C3)C1)C2	.	i	.	.
Cc1cc(C)c2ccc(N)nc2c1O	12*	i	i	i	CHO-K1 ctr=-1;KCNQ1 pot spec=-24;KCNQ2 pot conf=12*;Kir2-1 sel=-36;KCNQ2 W236L MoA=i
CC1(CCC(=O)N2CCCC(N3CCN(c4cccc(C(F)(F)F)c4)CC3)C2)CC1 (centres undefined)	.	i	.	.
O=C(NCc1cccc(Cl)c1)N1CCN(S(=O)(=O)c2ccccc2F)CC1	2.3	i	.	.
O=C(CSc1ccccc1)Nc1ccccc1N1CCOCC1	.	i	i	i
CC(C)Oc1ccc(CNC(=O)CC(c2ccccc2)c2cc(Cl)ccc2O)cc1 (centres undefined)	15*	i	i	128%*	CHO-K1 ctr=11*;KCNQ1 pot spec=18*;KCNQ2 pot conf=59*;Kir2-1 sel=-21;KCNQ2 W236L MoA=i
SMILES	KCNQ2 pot	KCNQ2 block	Kir21 confirm	HEK293 Tl flux	others
CC(C)CN(CCOc1cccc(N2C(=O)C3=C(CCCC3)C2=O)c1)CC(C)C	.	i	.	.
O=C(/C=C/c1ccc(S(=O)(=O)N2CCOCC2)cc1)NCCCn1ccnc1	.	i	.	.
NC(=O)c1cc(S(=O)(=O)NCCc2ccc(S(N)(=O)=O)cc2)cs1	.	i	.	.
NS(=O)(=O)c1cccc(-n2cnnn2)c1	.	i	.	.
Cc1ccc2nc(NCc3ccccc3)[nH]c2c1	.	i	22%*	i
CC(C)N(Cc1ccccc1)S(=O)(=O)c1ccc(Cl)nc1	.	i	65%*	i
CCN(Cc1ccccc1)S(=O)(=O)c1ccc2c(c1)NC(=O)CS2	2.2	i	73%*	i
O=C(Nc1ccc(Oc2ccc3ccccc3c2)cc1)c1ccco1	11*	i	i	i	CHO-K1 ctr=10*;KCNQ1 pot spec=10*;KCNQ2 pot conf=28*;Kir2-1 sel=-17;KCNQ2 W236L MoA=7.7%*
CCC(=O)N(CCC(c1ccccc1)c1ccco1)Cc1cccs1 (centres undefined)	-14	-14*	62%*	i
COc1ccccc1NC(=O)c1cc(C)oc1C	.	i	.	.
O=C(c1ccc(=O)[nH]c1)N1CCCc2ccccc21	1.2	i	.	.
O=C(O)C(Cc1ccccc1)N1C(=O)c2c(Cl)c(Cl)c(Cl)c(Cl)c2C1=O (centres undefined)	.	i	.	.
Cc1cc(C)cc(N(CC(=O)Nc2ccc(Br)cc2)S(=O)(=O)c2c(C)[nH]c(=O)[nH]c2=O)c1	.	i	.	.
Cc1ccc(NC(=O)c2cc(C)nc3ccccc23)cc1	0.37	i	.	.
Cc1ccc(-c2cc(C(=O)N(C)Cc3cnn(C)c3C)c3cc(Br)ccc3n2)cc1	.	i	.	.
C=CCn1cc(CN2CCC(C(=O)Nc3cccc(-c4cccc(Cl)c4)c3)CC2)c(C)n1	.	i	.	.
Cc1ccc(-c2nn(-c3ccccc3)cc2CSC(=N)N)cc1	.	i	i	i
COc1ccccc1NC(=O)C(=O)NNC(=O)COc1ccc2ccccc2c1	23*	i	i	i	CHO-K1 ctr=41*;KCNQ1 pot spec=-25;KCNQ2 pot conf=28*;Kir2-1 sel=-29;KCNQ2 W236L MoA=i
CN1CCN(S(=O)(=O)c2ccc(Br)c3ccccc23)CC1	0.08	i	.	.
CN1CCN(CC#CC(C)(O)C2CC3C=CC2C3)CC1 (centres undefined)	5.4*	i	i	i	CHO-K1 ctr=-3;KCNQ1 pot spec=-39;KCNQ2 pot conf=-10;Kir2-1 sel=-37
